# Data reported in ChEMBL document CHEMBL3988442, “University of Dundee, Small-Polar-MMV Screening Library” (2021).
# Biological target: AMP-activated protein kinase, AMPK (Homo sapiens) (UniProt P54646+O43741+P54619+Q9UGJ0+Q9Y478+Q13131+Q9UGI9)
# Assay: AMP-dependent Kinase enzyme assay. An in vitro enzyme assay that detects ADP turnover that is directly proportional to AMPK activity. This uses naive AMPK that is activated during the assay with MK-8722
# Format: functional
# Set-up: scale not given: direction of the effect not stated beside the values
# Settings: 30 µM
row,SMILES,Percent Effect [%]
1,CCOCCN1CCN(c2ccc(C#N)cn2)CC1,1.16
2,CN1CCN(CCOc2ccc(NC(=O)c3ccc[nH]3)cc2)CC1,6.53
3,CCC(NCCn1cccn1)C(=O)Nc1cc(C)on1 (stereo not given),2.9
4,NC(=O)COc1cccc(Cn2cccn2)c1,-6.59
5,COC(=O)CSCc1nc(-c2ccc(Cl)cc2)no1,-4.75
6,COc1cccc(NC(=O)NCC2CCCN(C3CCOCC3)C2)c1 (stereo not given),6.25
7,Cc1nn2cccnc2c1C(=O)NCc1ccccc1OCC1CC1,2.06
8,O=C(CCC(=O)N1CCNC(=O)C1c1cccc(F)c1)NC1CCCC1 (stereo not given),-9.49
9,Cc1nc(N)cc(NCc2csc(N(C)C)n2)n1,-14.5
10,O=C(c1cnc2c(c1)CCC2)N1CCCC(CO)(CC2CC2)C1 (stereo not given),3.82
11,Cc1ncsc1CCN(C)C(=O)c1ccc(CN2CCCCC2)cc1,5.27
12,Cc1cnccc1CNCc1ccc(OC23CCCN(CC2)C3)cc1 (stereo not given),-10.2
13,COc1cc(CNC(=O)COC2CCCC2)ccc1O,3.23
14,O=C1CN([C@@H]2CC[C@@H](NS(=O)(=O)c3ccccc3)[C@H]2O)CCN1,11.7
15,Cc1cc(Oc2ccc(NC(=O)C3CC3)cc2)cc(C2CCNCC2)n1,-9.8
16,Cc1cccc(C)c1NC(=O)NCC1CCCN(C2CCOCC2)C1 (stereo not given),5.67
17,COCC1CCN(c2ccnc3ccsc23)C1 (stereo not given),4.92
18,Cc1cc(C)n(CCN2CCC(N(C)Cc3noc(C4CC4)n3)C2)n1 (stereo not given),3.34
19,Cc1nccn1[C@@H]1CC[C@@H](N(C)S(=O)(=O)c2ccc(F)cc2)[C@H]1O,27.2
20,CCOCc1ccc(NC(=O)N2CCOC3(CCC3)C2)cc1,-2.16
